# Test results reported in ChEMBL document CHEMBL3433997, “St. Jude Leishmania screening dataset” (2016).
# Values joined by “and” are separate entries in the source; they are usually repeats but may differ in a detail not shown here. Equal entries are not always repeated.
# How the values were obtained:
# Type in all cases: functional
# [1] = molecular target: Solute carrier family 2, facilitated glucose transporter member 1 (Homo sapiens) (UniProt P11166); assay: ST_JUDE_LEISH: Cytotoxicity at 2uM final concentration against transgenic Leishmania Mexicana promastigotes LmGLUT1 that are glucose transport deficient and complemented with the human glucose transporter GLUT1. Activity is measured by DNA content using SYBR green in vitro
# Sequence of Solute carrier family 2, facilitated glucose transporter member 1 (Homo sapiens) (P11166 whole entry): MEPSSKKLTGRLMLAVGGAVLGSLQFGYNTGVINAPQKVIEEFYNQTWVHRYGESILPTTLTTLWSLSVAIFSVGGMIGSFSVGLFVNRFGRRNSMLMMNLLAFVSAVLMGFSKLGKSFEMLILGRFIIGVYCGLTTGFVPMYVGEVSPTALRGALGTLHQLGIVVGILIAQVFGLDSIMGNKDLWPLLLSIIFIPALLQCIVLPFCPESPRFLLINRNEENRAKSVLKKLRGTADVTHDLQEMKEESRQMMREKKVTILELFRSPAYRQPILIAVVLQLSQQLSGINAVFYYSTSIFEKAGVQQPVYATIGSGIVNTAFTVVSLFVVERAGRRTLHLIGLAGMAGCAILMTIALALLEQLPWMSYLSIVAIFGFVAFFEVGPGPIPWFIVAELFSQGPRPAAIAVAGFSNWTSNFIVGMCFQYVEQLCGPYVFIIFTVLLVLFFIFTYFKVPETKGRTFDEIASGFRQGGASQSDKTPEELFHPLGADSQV
# [2] = molecular target: Hexose transporter 1 (Plasmodium falciparum) (UniProt O97467); assay: ST_JUDE_LEISH: Cytotoxicity at 2uM final concentration against transgenic Leishmania Mexicana promastigotes LmPfHT that are glucose transport deficient and complemented with the Plasmodium falciparum hexose transporter. Activity is measured by DNA content using SYBR green in vitro
# [3] = molecular target: Glucose transporter (Leishmania mexicana) (UniProt O61059); assay: ST_JUDE_LEISH: Cytotoxicity at 2uM final concentration against transgenic Leishmania Mexicana promastigotes LmGT2 that are glucose transport deficient and complemented with the L. Mexicana glucose transporter 2. Activity is measured by DNA content using SYBR green in vitro
SMILES,inhibition [1],inhibition [2],inhibition [3]
CN1CCC(N(C)c2nccc(N3CCN(Cc4cncn4Cc4ccccc4)CC3)n2)CC1,12.8%,12.8%,10.8%
O=C(/C=C/c1cc([N+](=O)[O-])ccc1Cl)NC1CCC(CN2CCC(c3c[nH]c4ccccc34)CC2)CC1 (stereo unspecified),2.1%,1.69%,2.13%
O=C(Nc1cc(C(F)(F)F)cc(C(F)(F)F)c1)NC1CCC(CN2CCC(c3c[nH]c4ccccc34)CC2)CC1 (stereo unspecified),-2.79% and 4.32%,-1.6% and 4.26%,-0.26% and 2.03%
O=C(/C=C/c1cc(C(F)(F)F)ccc1F)NC1CCC(CN2CCC(c3c[nH]c4ccccc34)CC2)CC1 (stereo unspecified),6.52%,5.67%,6.74%
CCCCOC(C(=O)OCC1CCCN1C)(c1ccccc1)c1ccccc1 (stereo unspecified),-0.11%,1.91%,2.05%
CCCCCC(C)C(C)c1cc(O)c2c(c1)OC(C)(C)c1cnccc1-2 (stereo unspecified),-1.41%,0.7%,-1.32%
CCCCCCCc1cc(O)c2c3c(c(=O)oc2c1)CN(C)CC3,10.7%,11.3%,10.7%
COc1ccc(CN2CCN(CCOC(c3ccc(F)cc3)c3ccc(F)cc3)CC2)c(O)c1,6.6%,3.26%,2.85%
Cc1nc(N)nc(N)c1-c1cccc(Cl)c1,3.73%,4.7%,1.38%
Cc1cc2cc(CNCCc3ccccc3Br)ccc2nc1N,9.09%,1.37%,5.36%
COCC(=O)N(Cc1cccc(-c2ccc(CNCCc3ccccc3)cc2)c1)C1CCN(Cc2ccccc2)CC1,3.83%,5.42%,2.98%
C/C=C1/CN2CC[C@H]1C[C@H]2[C@H](O)c1ccnc2ccc(OC)cc12,-0.87%,-2.22%,2.08%
